Measurements reported in PubChem BioAssay (Tox21).
Results filed as inconclusive are left out. Activity calls are given as the source filed them. Unless noted, the call rests on the fitted dose curve; in most records, active means well fitted curve in the direction sought with a large enough effect in the repeat runs; inconclusive means weak or mixed curves; inactive means no such curve, though single readings can be large; an effect the other way counts as inactive or inconclusive.

How the values were obtained:
[1] = qHTS assay for small molecule agonists of the p53 signaling pathway (AID 651631; calls by dose curve; further: nearly all actives have a fitted effect of over 15% in size)
Outline: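 HCT-116 p53RE-bla reporter line, 16 h compound treatment at 37 °C, then fluorescence after 2 h with B/G FRET substrate.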

[2] = qHTS assay for small molecules that induce genotoxicity in human embryonic kidney cells expressing luciferase-tagged ATAD5 (AID 651632); further: nearly all actives have a fitted effect of over 15% in size
Outline: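 A rise in luciferase signal from ATAD5-tagged HEK293T cells marks genetic stress. Cells were exposed to compounds for 16 hr at 37C, 5% CO2, then luciferase was quantified after a 30 min room-temperature incubation with Amplite.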

[3] = qHTS assay for small molecule agonists of the p53 signaling pathway - cell viability (AID 651633; calls by dose curve;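 further: p53RE-bla HCT reporter cells with a stable beta-lactamase p53 reporter; series mostly up to about 83 µM; nearly all actives have a fitted effect of over 30% in size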)
Outline: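 p53RE-bla cells, seeded at 4,000 per well and rested 5 h at 37 C/5% CO2, received compounds in DMSO for 16 h at 37 C. CellTiter-Glo was then added, and luminescence was read after 30 min at room temperature to gauge cytotoxicity.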

[4] = qHTS assay for small molecules that induce genotoxicity in human embryonic kidney cells expressing luciferase-tagged ATAD5 - cell viability (AID 651634; calls by dose curve; further: nearly all actives have a fitted effect of over 25% in size)
Outline: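 Cytotoxicity counter-readout: after 15.5 hr compound treatment at 37C, live-cell protease activity in ATAD5-luciferase HEK293T cells measured by CellTiter-Fluor fluorescence, 30 min development at 37C.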

[5] = qHTS assay for small molecule disruptors of the mitochondrial membrane potential - cell viability (AID 720634; calls by dose curve;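 further: human HepG2 liver cancer cells; series mostly up to about 83 µM; nearly all actives have a fitted effect of over 20% in size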)
Outline: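 Cytotoxicity was quantified from ATP content by CellTiter-Glo luminescence in the same wells as the MMP dye read-out. HepG2 (2,000 cells/well) were plated overnight and exposed to compounds for 1 hr at 37 C.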

[6] = qHTS assay to test for compound auto fluorescence at 535 nm (green) in HepG2 cells (AID 720675)
[7] = qHTS assay to test for compound auto fluorescence at 460 nm (blue) in HEK293 cells (AID 720678)
Outline: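 Blue-channel (Ex/Em 405/460 nm) intensity measured in HEK293 cultures after overnight compound exposure at 37C; signal expressed relative to triamterene. Cells plated 2,000 per well in 10% dialyzed FBS medium and allowed 4-5 hr to attach.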

[8] = qHTS assay to test for compound auto fluorescence at 590 nm (red) in HEK293 cells (AID 720679)
Outline: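 Red-channel autofluorescence (Ex/Em 540/590 nm; Rose Bengal sodium reference) was measured after overnight 37C, 5% CO2 exposure of attached HEK293 cells, 2,000 per well in medium with 10% dialyzed FBS.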

[9] = qHTS assay to test for compound auto fluorescence at 535 nm (green) in HEK293 cells (AID 720680)
[10] = qHTS assay to test for compound auto fluorescence at 460 nm (blue) in HEK293 cell free culture (AID 720681)
Outline: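 Test compounds were pinned into cell-free culture medium (DMEM with 10% FBS) and fluorescence was read directly at Ex/Em 405/460 nm. Signals were expressed as fluorescence equivalents of triamterene, with DMSO vehicle as control.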

[11] = qHTS assay to test for compound auto fluorescence at 535 nm (green) in HEK293 cell free culture (AID 720682)
Outline: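 Steps: dispense DMEM/10% FBS into empty wells; pin in compound or DMSO; measure fluorescence at 485/535 nm. Values are fluorescein equivalents.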

[12] = qHTS assay to test for compound auto fluorescence at 590 nm (red) in HEK293 cell free culture (AID 720683)
Outline: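 Tox21 10K library compounds were pinned into cell-free DMEM with 10% FBS and fluorescence was read at excitation 540 nm. Activity is expressed as Rose Bengal sodium equivalency.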

[13] = qHTS assay to test for compound auto fluorescence at 590 nm (red) in HepG2 cell free culture (AID 720684)
Outline: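 Ex 540 / Em 590 nm read of compound in cell-free MEM (10% FBS). Rose Bengal sodium reference.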

[14] = qHTS assay to test for compound auto fluorescence at 460 nm (blue) in HepG2 cell free culture (AID 720685)
Outline: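 Cell-free plates of MEM plus 10% FBS received 23 nL compound or DMSO vehicle; blue-channel (405/460 nm) intensity scored against triamterene as reference fluorophore.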

[15] = qHTS assay to test for compound auto fluorescence at 535 nm (green) in HepG2 cell free culture (AID 720686)
[16] = qHTS assay to test for compound auto fluorescence at 460 nm (blue) in HepG2 cells (AID 720687)
Outline: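 Cells (2,000/well in MEM with 10% FBS) attached overnight at 37 C, then were exposed to compound or DMSO for 1 hr at 37 C, 5% CO2. Fluorescence read at Ex/Em 405/460 nm, expressed as triamterene-equivalent signal.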

[17] = qHTS assay to identify small molecule antagonists of the glucocorticoid receptor (GR) signaling pathway - cell viability counter screen (AID 720693); further: nearly all actives have a fitted effect of over 55% in size
[18] = qHTS assay for identifying genotoxic compounds that show differential cytotoxicity against isogenic chicken DT40 cell lines with known DNA damage response pathways - Rad54/Ku70 mutant cell line (AID 743015); further: nearly all actives have a fitted effect of over 60% in size; further: potency means the concentration at half of the fitted maximal effect
[19] = qHTS assay to identify small molecule antagonists of the androgen receptor (AR) signaling pathway - cell viability counter screen (AID 743033; further: nearly all actives have a fitted effect of over 45% in size)
[20] = qHTS assay to identify small molecule antagonists of the androgen receptor (AR) signaling pathway using the MDA cell line - cell viability counter screen (AID 743041; further: nearly all actives have a fitted effect of over 45% in size)
Outline: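 In this qHTS counter assay, fluorescence intensity after CellTiter-Fluor addition indicated viability of MDA-kb2 AR-luc cells given compounds and R1881 for 16 h at 37C.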

[21] = qHTS assay to identify small molecule antagonists of the thyroid receptor (TR) signaling pathway - cell viability counter screen (AID 743064); further: nearly all actives have a fitted effect of over 50% in size; further: potency means the concentration at half of the fitted maximal effect
Outline: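 Plate GH3.TRE-Luc cells; incubate 4 h at 37 °C; add compound, then T3 to 1 nM final; incubate 23.5 h; add CellTiter-Fluor; incubate 30 min at 37 °C, 5% CO2; read fluorescence.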

[22] = qHTS assay to identify small molecule antagonists of the thyroid receptor (TR) signaling pathway (AID 743065); further: nearly all actives have a fitted effect of over 55% in size; further: potency means the concentration at half of the fitted maximal effect
Outline: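 GH3.TRE-Luc rat pituitary cells carrying two TR response elements driving luciferase were plated for 4 h, given compound plus 1 nM T3 (final), and incubated 23.5 h at 37 C. ONE-Glo luminescence measured reporter inhibition; CellTiter-Fluor fluorescence tracked cytotoxicity.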

[23] = system: thyroid hormone receptor (rat, GH3 cells); assay: qHTS assay to identify small molecule agonists of the thyroid receptor (TR) signaling pathway (AID 743066; calls by dose curve)
[24] = biological target: Estrogen receptor (Homo sapiens) (UniProt P03372); assay: qHTS assay to identify small molecule antagonists of the estrogen receptor alpha (ER-alpha) signaling pathway (AID 743069; active means well fitted curve in the direction sought with a large enough effect in the signal ratio in the repeat runs, not every such curve was filed as active; the % refers to the signal ratio)
Outline: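 A 17beta-estradiol challenge was applied right after compound transfer to ER-alpha-UAS-bla HEK293 cells previously kept in charcoal-stripped serum. Plates stood 18 hr at 37C and 5% CO2; fluorescence was read following 2 hr FRET substrate loading at room temperature.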

[25] = biological target: Estrogen receptor (Homo sapiens) (UniProt P03372); assay: qHTS assay to identify small molecule agonists of the estrogen receptor alpha (ER-alpha) signaling pathway (AID 743075; calls by dose curve;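 further: HEK293 GripTite cells with ER-alpha and UAS-driven beta-lactamase reporter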)
[26] = biological target: Estrogen receptor (Homo sapiens) (UniProt P03372); assay: qHTS assay to identify small molecule agonists of the estrogen receptor alpha (ER-alpha) signaling pathway using the BG1 cell line (AID 743079); further: nearly all actives have a fitted effect of over 20% in size
[27] = qHTS assay to identify small molecule antagonists of the estrogen receptor alpha (ER-alpha) signaling pathway using the BG1 cell line (AID 743080; calls by dose curve;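 further: BG1 cells stimulated with 17beta-estradiol alongside compound; series mostly up to about 70 µM; nearly all actives have a fitted effect of over 25% in size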)
Outline: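 Luciferase inhibition measured with ONE-Glo after 30 min at RT in BG1Luc4E2 cells given test compounds and 17beta-estradiol for 21.5 h at 37 C; CellTiter-Fluor viability read in the same wells beforehand.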

[28] = biological target: Aromatase (Homo sapiens) (UniProt P11511); assay: qHTS assay to identify aromatase inhibitors (AID 743083); further: series mostly up to about 70 µM; nearly all actives have a fitted effect of over 55% in size
[29] = qHTS assay to identify aromatase inhibitors - cell viability counter screen (AID 743084);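 further: cells stimulated with testosterone during compound exposure; nearly all actives have a fitted effect of over 55% in size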
[30] = biological target: Aryl hydrocarbon receptor (Homo sapiens) (UniProt P35869); assay: qHTS assay to identify small molecule that activate the aryl hydrocarbon receptor (AhR) signaling pathway (AID 743085);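 further: HG2L7.5c1 human HepG2 liver cells with stably integrated DRE-driven firefly reporter; series mostly up to about 70 µM; nearly all actives have a fitted effect of over 15% in size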
Outline: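 Steps: seed HepG2-AhR-luc cells; allow 5 h at 37C; pin-transfer test compound or vehicle; incubate 24 h at 37C; add viability dye (30 min, 37C) and read fluorescence; add luciferase substrate (30 min, RT) and read luminescence.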

[31] = qHTS assay to identify small molecule that activate the aryl hydrocarbon receptor (AhR) signaling pathway - cell viability counter screen (AID 743086);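 further: HepG2 liver cells carrying the AhR DRE luciferase reporter; series mostly up to about 70 µM; nearly all actives have a fitted effect of over 45% in size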
Outline: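 HepG2-AhR-luc (HG2L7.5c1) cells, 4000/well, were preincubated 5 h at 37C, exposed to compound in qHTS format for 24 hr at 37C, then given CellTiter-Fluor for 30 min; viability was read as fluorescence in the reporter wells.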

[32] = biological target: Peroxisome proliferator-activated receptor gamma (Homo sapiens) (UniProt P37231); assay: qHTS assay to identify small molecule agonists of the peroxisome proliferator-activated receptor gamma (PPARg) signaling pathway (AID 743094; active means well fitted activation curve with a large enough effect in the signal ratio in the repeat runs, not every such curve was filed as active; the % refers to the signal ratio)
Outline: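 Agonist activity was taken from a beta-lactamase reporter (FRET substrate, 1 h at room temperature) in HEK293H cells carrying a PPARg UAS-bla construct. Compounds in DMSO were incubated 17 h at 37C after a 5 h cell pre-incubation.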

[33] = qHTS assay to identify small molecule antagonists of the estrogen receptor alpha (ER-alpha) signaling pathway using the BG1 cell line - cell viability counter screen (AID 743081);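 further: compound given together with 17beta-estradiol as the ER stimulus; series mostly up to about 70 µM; nearly all actives have a fitted effect of over 45% in size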
[34] = biological target: Acetylcholinesterase (Homo sapiens) (UniProt P22303); assay: Acetylcholinesterase (AChE) small molecule antagonists: enzyme-based qHTS assay with human liver microsomes (AID 1347399; calls by dose curve; further: nearly all actives have a fitted effect of over 60% in size); settings: Potency: qHTS inhibition; outcome: qHTS inhibition
Outline: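 Recombinant human AChE (50 mU/mL in the enzyme mix) and human liver microsomes (0.25 mg/mL final) were preincubated with compound and NADPH (0.25 mg/mL final) for 30 min at 37 C. Acetylthiocholine/DTNB was then added; thiocholine was read colorimetrically after 10 min at room temperature.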

Measured: Potency

Chain of Estrogen receptor (Homo sapiens) (P03372 whole entry, looked up): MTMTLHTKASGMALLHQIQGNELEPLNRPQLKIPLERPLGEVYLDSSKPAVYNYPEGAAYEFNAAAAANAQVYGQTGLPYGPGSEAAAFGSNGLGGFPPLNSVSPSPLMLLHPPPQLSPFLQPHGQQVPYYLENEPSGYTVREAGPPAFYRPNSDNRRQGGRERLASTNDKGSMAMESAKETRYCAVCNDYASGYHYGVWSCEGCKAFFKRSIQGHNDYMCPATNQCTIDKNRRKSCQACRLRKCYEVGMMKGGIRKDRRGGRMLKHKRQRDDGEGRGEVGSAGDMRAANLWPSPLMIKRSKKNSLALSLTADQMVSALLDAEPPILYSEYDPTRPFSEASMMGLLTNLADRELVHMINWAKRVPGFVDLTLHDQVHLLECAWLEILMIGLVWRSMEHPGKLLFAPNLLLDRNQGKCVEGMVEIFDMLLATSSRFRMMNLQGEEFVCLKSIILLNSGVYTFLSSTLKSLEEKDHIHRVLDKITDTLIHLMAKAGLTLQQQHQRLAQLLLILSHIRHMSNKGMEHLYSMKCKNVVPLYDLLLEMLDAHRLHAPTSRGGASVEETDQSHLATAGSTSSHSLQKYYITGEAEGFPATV
Chain of Aromatase (Homo sapiens) (P11511 whole entry, looked up): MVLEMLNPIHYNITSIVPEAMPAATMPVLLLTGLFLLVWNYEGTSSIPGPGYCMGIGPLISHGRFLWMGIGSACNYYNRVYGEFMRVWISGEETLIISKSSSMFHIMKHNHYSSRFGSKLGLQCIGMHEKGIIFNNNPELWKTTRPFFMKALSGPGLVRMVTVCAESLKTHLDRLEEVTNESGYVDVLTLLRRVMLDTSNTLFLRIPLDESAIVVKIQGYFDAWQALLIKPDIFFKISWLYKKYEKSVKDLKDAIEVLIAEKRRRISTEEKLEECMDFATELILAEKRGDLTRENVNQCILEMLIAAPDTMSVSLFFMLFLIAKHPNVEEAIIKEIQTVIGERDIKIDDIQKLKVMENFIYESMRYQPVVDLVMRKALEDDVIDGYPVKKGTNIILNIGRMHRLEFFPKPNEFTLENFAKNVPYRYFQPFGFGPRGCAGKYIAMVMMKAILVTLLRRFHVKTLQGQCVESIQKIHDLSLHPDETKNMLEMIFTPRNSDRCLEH
Chain of Acetylcholinesterase (Homo sapiens) (P22303 whole entry, looked up): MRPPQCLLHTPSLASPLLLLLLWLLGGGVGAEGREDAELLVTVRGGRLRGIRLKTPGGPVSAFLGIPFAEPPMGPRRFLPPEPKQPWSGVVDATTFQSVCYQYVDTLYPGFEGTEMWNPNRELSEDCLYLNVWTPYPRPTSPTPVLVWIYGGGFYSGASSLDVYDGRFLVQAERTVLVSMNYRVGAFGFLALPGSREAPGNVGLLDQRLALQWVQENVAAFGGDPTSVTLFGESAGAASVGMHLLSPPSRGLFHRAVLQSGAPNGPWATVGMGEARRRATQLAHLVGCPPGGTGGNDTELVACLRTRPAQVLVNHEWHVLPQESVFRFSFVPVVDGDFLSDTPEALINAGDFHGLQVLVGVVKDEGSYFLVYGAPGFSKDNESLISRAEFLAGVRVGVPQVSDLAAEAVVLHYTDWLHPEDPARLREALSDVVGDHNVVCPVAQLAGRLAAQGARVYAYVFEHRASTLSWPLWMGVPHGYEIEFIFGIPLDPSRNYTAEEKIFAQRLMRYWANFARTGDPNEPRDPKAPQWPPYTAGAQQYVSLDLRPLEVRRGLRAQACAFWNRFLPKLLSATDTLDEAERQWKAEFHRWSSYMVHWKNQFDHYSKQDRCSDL
Chain of Peroxisome proliferator-activated receptor gamma (Homo sapiens) (P37231 whole entry, looked up): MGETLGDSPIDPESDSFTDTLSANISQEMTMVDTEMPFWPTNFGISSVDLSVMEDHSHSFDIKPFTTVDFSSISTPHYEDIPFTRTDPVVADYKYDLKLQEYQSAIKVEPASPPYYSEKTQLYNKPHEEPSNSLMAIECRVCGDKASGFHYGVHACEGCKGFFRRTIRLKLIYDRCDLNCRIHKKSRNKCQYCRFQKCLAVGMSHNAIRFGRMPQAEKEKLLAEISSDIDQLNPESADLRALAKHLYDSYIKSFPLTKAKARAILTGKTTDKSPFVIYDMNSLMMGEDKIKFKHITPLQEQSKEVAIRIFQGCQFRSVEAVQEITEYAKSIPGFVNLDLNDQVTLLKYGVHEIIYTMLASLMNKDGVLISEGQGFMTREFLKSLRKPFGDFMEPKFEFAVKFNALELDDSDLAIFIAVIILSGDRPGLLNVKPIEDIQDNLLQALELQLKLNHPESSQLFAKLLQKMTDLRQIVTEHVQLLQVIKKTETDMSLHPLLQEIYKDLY
Chain of Aryl hydrocarbon receptor (Homo sapiens) (P35869 whole entry, looked up): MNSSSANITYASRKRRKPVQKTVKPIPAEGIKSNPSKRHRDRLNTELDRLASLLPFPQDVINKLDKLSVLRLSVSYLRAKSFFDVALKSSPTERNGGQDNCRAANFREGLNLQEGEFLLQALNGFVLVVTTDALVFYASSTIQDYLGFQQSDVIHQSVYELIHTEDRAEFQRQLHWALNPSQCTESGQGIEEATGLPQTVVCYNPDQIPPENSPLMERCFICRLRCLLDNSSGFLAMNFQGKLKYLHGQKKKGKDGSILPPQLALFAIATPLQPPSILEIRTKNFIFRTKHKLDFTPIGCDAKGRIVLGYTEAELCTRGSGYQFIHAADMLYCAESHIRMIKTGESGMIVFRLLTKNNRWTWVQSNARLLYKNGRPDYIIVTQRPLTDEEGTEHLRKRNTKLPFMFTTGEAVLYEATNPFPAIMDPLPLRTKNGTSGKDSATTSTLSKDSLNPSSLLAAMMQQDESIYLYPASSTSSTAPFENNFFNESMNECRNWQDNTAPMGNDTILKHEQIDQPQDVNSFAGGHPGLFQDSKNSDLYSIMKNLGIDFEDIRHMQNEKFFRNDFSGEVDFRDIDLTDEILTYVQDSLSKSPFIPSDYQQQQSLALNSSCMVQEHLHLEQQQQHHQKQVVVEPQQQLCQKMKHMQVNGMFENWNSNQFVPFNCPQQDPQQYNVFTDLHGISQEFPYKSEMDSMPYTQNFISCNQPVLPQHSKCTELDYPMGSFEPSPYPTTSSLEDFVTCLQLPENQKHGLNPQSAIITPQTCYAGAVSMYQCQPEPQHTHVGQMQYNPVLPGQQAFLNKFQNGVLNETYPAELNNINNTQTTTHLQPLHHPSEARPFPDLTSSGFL

Clc1ccc([C@@H]2C[C@H]3CC[C@@H]2N3)cn1
not listed: [33] | [34]
inactive: all other assays above

CCC(=O)O[C@](Cc1ccccc1)(c1ccccc1)[C@H](C)CN(C)C
active: [18] 67.6 µM | [21] 26.9 µM | [22] 53.7 µM
not listed: [24] | [25] | [26] | [27] | [28] | [29] | [30] | [31] | [32] | [34]
inactive: all other assays above

Nc1ncnc2c1ncn2CCOCP(=O)(O)O
inactive: [1] | [28]

O=C(O)c1ccccc1[O-].O=C(O)c1ccccc1[O-].[Zn+2]
inactive: [4] | [11] | [17] | [18] | [19] | [20] | [21] | [23] | [33] | [31]

CCN(CC)CCCC(C)Nc1c2ccc(Cl)cc2nc2ccc(OC)cc12 (centres undefined)
inactive: [34]
